# Laboratory results published in PubChem BioAssay (Tox21).
# Several values for one entry are separate records, joined by “and”; a condition that tells them apart may be missing. Equal entries are not always repeated. Records with an inconclusive call do not appear. A call without a number means that no potency is given here. Activity calls are given as the source filed them. Calls come from the whole dose curve; as a rule, active = well fitted inhibition curve with a large enough effect in the repeat runs; inconclusive = weak or mixed curves; inactive = no such curve, though single readings can be large or run the other way.
# Target: Cytochrome P450 3A4 (Homo sapiens) (UniProt P08684)
# Assay: Cytochrome P450 Family 3 Subfamily A Member 4 (CYP3A4) small molecule antagonists: luciferase reporter qHTS assay (AID 1671201); note: nearly all actives have a fitted effect of over 50% in size
# Details: P450-Glo CYP3A4 enzyme, luciferin luminescence, 1 h; series mostly up to 115 µM
# From the text: National Center for Advancing Translational Sciences [NCATS]
# U.S. Environmental Protection Agency [EPA]
# National Institutes of Environmental Health Sciences [NIEHS]
# National Toxicology Program [NTP]
# U.S. Food and Drug Administration [FDA]
# Cytochrome P450 (CYP) enzymes are membrane-bound hemeproteins that play a key role in metabolism of drugs and xenobiotics. Evaluation of the effect of chemicals on CYP isozymes is useful to minimize the adverse drug reactions and toxicities in drug development process. Tox21 chemicals were tested for their effect on CYP enzyme activities by using P450-Glo (TM) screening systems (Promega Corporation, Madison, WI). These systems provide a luminescent method containing proluciferin substrates and are converted to luciferin products by CYP isozymes. The luciferin products formed are detected with a luciferin detection reagent, and the amount of light produced is proportional to CYP activity. P450-Glo (TM) CYP3A4 screening system (Catalog. No. V9910) was used to detect the compounds that interfere in CYP3A4 activity. The positive control compound used for CYP3A4 assay is ketoconazole (Sigma-Aldrich, St. Louis, MO).
# Tox21 Assay Protocol Summary:
# Two ul of enzyme-substrate mix was dispensed into medium binding white/solid 1536-well plates (Greiner Bio-One North America Inc., Monroe, NC) using a BioRaptr Flying Reagent Dispenser (FRD, Beckman Coulter, Brea, CA). Compounds dissolved in DMSO and positive control (ketoconazole) were transferred to the assay plates at 23 nl using a Pintool station (Wako, San Diego, CA). The assay plates were incubated at room temperature for 10 min. Then 2 ul of NADPH regeneration solution was added to each well of the assay plates using an FRD and incubated at room temperature for 1 h. The reaction was stopped by adding 4 ul of detection reagent using an FRD and after 20 min incubation at room temperature the luminescence signal was measured using a ViewLux plate reader (Perkin Elmer, Shelton, CT). Data were expressed as relative luminescence units.
# Potency is the fitted concentration of half-maximal effect.
# Chain of Cytochrome P450 3A4 (Homo sapiens) (P08684 whole entry, looked up): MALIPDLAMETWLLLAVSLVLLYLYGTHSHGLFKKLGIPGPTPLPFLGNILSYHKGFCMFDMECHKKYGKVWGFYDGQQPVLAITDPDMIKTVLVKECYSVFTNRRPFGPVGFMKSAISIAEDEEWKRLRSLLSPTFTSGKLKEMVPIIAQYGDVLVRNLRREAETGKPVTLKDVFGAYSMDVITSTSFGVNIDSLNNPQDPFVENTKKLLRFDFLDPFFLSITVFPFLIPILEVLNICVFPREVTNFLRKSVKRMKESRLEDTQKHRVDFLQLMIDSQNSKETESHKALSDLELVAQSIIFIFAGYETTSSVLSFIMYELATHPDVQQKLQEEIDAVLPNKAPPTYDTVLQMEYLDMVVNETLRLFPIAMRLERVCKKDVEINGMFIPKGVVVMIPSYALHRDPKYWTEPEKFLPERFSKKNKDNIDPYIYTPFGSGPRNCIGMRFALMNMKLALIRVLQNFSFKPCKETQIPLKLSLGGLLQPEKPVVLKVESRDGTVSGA
row,Compound,Potency
1,O=C(Oc1ccccc1)c1ccccc1C(=O)Oc1ccccc1,inactive
2,CCCC(C)c1ccccc1O (stereo not given),inactive
3,Cc1cc(N)c(S(=O)(=O)O)cc1Cl,inactive
4,CCc1oc2ccccc2c1C(=O)c1cc(Br)c(O)c(Br)c1,inactive
5,NC(=O)NS(=O)(=O)c1ccc(N)cc1,inactive
6,CCCCCCCC[P+](CCCCCCCC)(CCCCCCCC)CCCCCCCC,0.445 µM (active)
7,Cc1[nH]nc2c1N=C(c1ccccc1Cl)c1cc([N+](=O)[O-])ccc1N2,3.99 µM (active)
8,O=c1cccccc1O,inactive
9,C[n+]1ccn(Cc2ccccc2)c1,inactive
10,Nc1c2ccccc2nc2ccccc12,inactive
11,O=C(O)c1ccc(Cl)c(Cl)c1,inactive
12,O=C(c1ccc(F)cc1)C1CCN(CCn2c(=O)[nH]c3ccccc3c2=O)CC1,inactive
13,CN(C)[C@@H]1C(=O)C(C(N)=O)=C(O)[C@@]2(O)C(=O)C3=C(O)c4c(O)cccc4C[C@H]3C[C@@H]12,inactive
14,CCCCCOC(=O)CCCC,inactive
15,N#CC1(c2ccc(F)cc2)CCC(=O)CC1,inactive
16,COc1ccc(-c2ccc3cc(C(=O)O)ccc3c2)cc1C12CC3CC(CC(C3)C1)C2,inactive
17,COC(=O)c1cc(Cl)ccc1OC,inactive
18,C1CCCC1,inactive
19,CCCCCCCCCCCCCC[P+](CCCC)(CCCC)CCCC (tested in a mixture with another compound),inactive
20,Cc1ccc(O)c2ncccc12,inactive

row,Compound,Potency
1,Oc1ccc2cc(SSc3ccc4cc(O)ccc4c3)ccc2c1,14.2 µM (active) and 31.7 µM (active)
2,CC(C)(C)C(=O)OCOC(=O)C1N2C(=O)CC2S(=O)(=O)C1(C)C (stereo not given),inactive
3,CCc1cc(Cc2cc(CC)c(N)c(CC)c2)cc(CC)c1N,0.633 µM (active)
4,O=C1C=CC(=O)N1c1ccc(Cc2ccc(N3C(=O)C=CC3=O)cc2)cc1,35.6 µM (active)
5,Nc1ccc2cc(S(=O)(=O)O)cc(O)c2c1N=Nc1ccccc1C(F)(F)F,inactive
6,NC(=O)N1C(=O)C(C(=O)c2cc(Cl)cs2)c2cc(F)c(Cl)cc21 (stereo not given),5.03 µM (active)
7,Nc1ccc(N)c2ccccc12,3.55 µM (active)
8,CCCCc1oc2ccc(NS(C)(=O)=O)cc2c1C(=O)c1ccc(OCCCN(CCCC)CCCC)cc1,inactive
9,NNc1nc(-c2ccc(N)cc2)cs1,14.2 µM (active)
10,O=C1c2ccccc2Cc2ccccc21,22.6 µM (active)
11,NNc1nc(-c2ccccc2)cs1,5.8 µM (active)
12,CC1=C(/C=C/C(C)=C/C=C/C(C)=C/C=O)C(C)(C)CCC1,28.1 µM (active)
13,CCCCN1C(=O)[C@@H]([C@H](O)C2CCCCC2)NC(=O)C12CCN(Cc1ccc(Oc3ccc(C(=O)O)cc3)cc1)CC2,17.8 µM (active)
14,CCC(Cl)C(Cl)C(Cl)CC(Cl)C(Cl)C(C)Cl (stereo not given),inactive
15,CSc1cnc(C)cn1,inactive
16,CC/C(=C(\c1ccc(O)cc1)c1ccc(OCCN(C)C)cc1)c1ccccc1,12.7 µM (active)
17,CNc1ccc(O)cc1,25.1 µM (active)
18,CCN(C(=O)c1cc(C)cc(OC[C@H](C)Nc2ccncc2)c1)C(C)C,0.992 µM (active)
19,Cc1cc(C2CCCCC2)n(O)c(=O)c1,inactive
20,O=C(Nc1ccc(Oc2ccc(Cl)cc2)c(Cl)c1)c1cc(I)cc(I)c1O,inactive
